In PubChem BioAssay (EPA / NIEHS):
Several values for one entry are separate records, joined by “and”; a condition that tells them apart may be missing. Equal entries are not always repeated. Activity calls are given as the source filed them. How the source made its calls: active means hit-call score of the fitted dose curve at least 0.9, where 1 is the maximum; inactive means score below 0.9.

Assays:
[1] = BSK_CASM3C_Proliferation: Cell Proliferation Assessment in the BioMAP Diversity Plus: CASM3C Assay (AID 2283047); conditions: primary human coronary artery smooth muscle cells;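 further: sulforhodamine B total protein stain as relative cell number at 560 nm; sub-confluent cells exposed 48 h before staining; fitted both ways against DMSO so gain or loss of cell number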
[2] = BSK_CASM3C_SRB: Viability Assessment in the BioMAP Diversity Plus: CASM3C Assay (AID 2283050); conditions: primary human coronary artery smooth muscle cells
[3] = read-out: Interferon-gamma inducible Protein 10 (IP10), CXCL10 (gene 3627); experiment: BSK_hDFCGF_IP10: BioMAP Diversity Plus: hDFCGF Assay for Interferon-gamma inducible Protein 10 (IP10) Biomarker Activity (AID 2283053); conditions: primary human foreskin fibroblasts; actives raise or lower the signal
Method in brief: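 IP-10 levels, quantified by ELISA, are taken from human foreskin fibroblast cultures 24 h after chemical treatment, with DMSO serving as negative control and baseline for bidirectional analysis.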

[4] = read-out: Interleukin-8 (IL8), CXCL8 (gene 3576); experiment: BSK_hDFCGF_IL8: BioMAP Diversity Plus: hDFCGF Assay for Interleukin-8 (IL8) Biomarker Activity (AID 2283058); conditions: primary human foreskin fibroblasts; actives raise or lower the signal
Method in brief: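 IL-8 levels from compound-treated primary human fibroblasts were read by ELISA at 24 h, with DMSO serving as baseline for bidirectional fitting.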

[5] = BSK_hDFCGF_Proliferation: Cell Proliferation Assessment in the BioMAP Diversity Plus: hDFCGF Assay (AID 2283059); conditions: primary human foreskin fibroblasts;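 further: curves fitted for both rise and fall of signal versus DMSO baseline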
Method in brief: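 This proliferation readout used SRB total-protein staining of human foreskin fibroblasts […], normalized to DMSO with bidirectional curve fitting.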

[6] = read-out: Macrophage colony-stimulating factor (MCSF), CSF1 (gene 1435); experiment: BSK_hDFCGF_MCSF: BioMAP Diversity Plus: hDFCGF Assay for Macrophage colony-stimulating factor (MCSF) Biomarker Activity (AID 2283060); conditions: AC50: primary human foreskin fibroblasts, actives raise or lower the signal unless noted; outcome: primary human foreskin fibroblasts, actives raise or lower the signal unless noted
Method in brief: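 M-CSF levels, determined by ELISA, are taken at 24 h after dosing human skin fibroblasts. Responses in either direction are fitted with DMSO serving as the baseline.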

[7] = BSK_hDFCGF_SRB: Viability Assessment in the BioMAP Diversity Plus: hDFCGF Assay (AID 2283061); conditions: primary human foreskin fibroblasts;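 further: cells exposed to compound for 24 h before the read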
Method in brief: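 Cells were dosed with test chemical, cultured 24 h, fixed with 10% TCA, then stained with 0.1% SRB and read at 560 nm. The fibroblasts were human foreskin primary cells, and DMSO served as baseline.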

[8] = read-out: TIMP metallopeptidase inhibitor 1 (TIMP1), TIMP1 (gene 7076); experiment: BSK_hDFCGF_TIMP1: BioMAP Diversity Plus: hDFCGF Assay for TIMP metallopeptidase inhibitor 1 (TIMP1) Biomarker Activity (AID 2283062); conditions: primary human foreskin fibroblasts; actives raise or lower the signal
Method in brief: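 Fibroblasts from human foreskin are treated with test chemical and harvested at 24 h. TIMP-1 is quantified by ELISA, and gain or loss of signal is scored against DMSO.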

[9] = read-out: Matrix Metallopeptidase 1 (MMP1), MMP1 (gene 4312); experiment: BSK_hDFCGF_MMP1: BioMAP Diversity Plus: hDFCGF Assay for Matrix Metallopeptidase 1 (MMP1) Biomarker Activity (AID 2283064); conditions: primary human foreskin fibroblasts; actives raise or lower the signal
Method in brief: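 hDFCGF primary fibroblasts (human foreskin); chemical added; 24 h; MMP1 by ELISA; bidirectional fit vs DMSO.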

[10] = read-out: Plasminogen activator inhibitor-1 (PAI1), SERPINE1 (gene 5054); experiment: BSK_hDFCGF_PAI1: BioMAP Diversity Plus: hDFCGF Assay for Plasminogen activator inhibitor-1 (PAI1) Biomarker Activity (AID 2283066); conditions: primary human foreskin fibroblasts; actives raise or lower the signal
Method in brief: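 PAI-1 levels, determined by ELISA, served as the endpoint in human foreskin fibroblast cultures exposed to compound for 24 h, with DMSO as baseline.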

[11] = read-out: Interferon-gamma inducible Protein 10 (IP10), CXCL10 (gene 3627); experiment: BSK_KF3CT_IP10: BioMAP Diversity Plus: KF3CT Assay for Interferon-gamma inducible Protein 10 (IP10) Biomarker Activity (AID 2283068); conditions: primary human keratinocytes with fibroblasts; actives raise or lower the signal
Method in brief: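 Signal is secreted/surface IP-10 by ELISA in a human primary skin co-culture of keratinocytes and foreskin fibroblasts, taken 24 h post-dosing; DMSO served as negative control.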

[12] = BSK_KF3CT_SRB: Viability Assessment in the BioMAP Diversity Plus: KF3CT Assay (AID 2283069); conditions: primary human keratinocytes with fibroblasts;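 further: fitted for both signal gain and loss against DMSO baseline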
Method in brief: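 Keratinocytes co-cultured with foreskin fibroblasts (human primary); chemical added, 24 h; fix 10% TCA, stain 0.1% SRB, A560. Bidirectional fit vs DMSO.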

[13] = read-out: Interleukin-1 alpha (IL1a), IL1A (gene 3552); experiment: BSK_KF3CT_IL1a: BioMAP Diversity Plus: KF3CT Assay for Interleukin-1 alpha (IL1a) Biomarker Activity (AID 2283070); conditions: primary human keratinocytes with fibroblasts; actives raise or lower the signal
Method in brief: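 Chemicals were dosed onto co-cultured human keratinocytes and foreskin fibroblasts, IL-1a was quantified by ELISA at 24 h, and activity was fitted in both directions relative to DMSO controls.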

[14] = read-out: TIMP metallopeptidase inhibitor 2 (TIMP2), TIMP2 (gene 7077); experiment: BSK_KF3CT_TIMP2: BioMAP Diversity Plus: KF3CT Assay for TIMP metallopeptidase inhibitor 2 (TIMP2) Biomarker Activity (AID 2283071); conditions: primary human keratinocytes with fibroblasts; actives raise or lower the signal
Method in brief: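 Keratinocyte–fibroblast co-culture, 24 h exposure; TIMP-2 ELISA, DMSO-normalised bidirectional fit. Parallel SRB (0.1%, TCA-fixed, 560 nm) total-protein staining gauges cytotoxicity.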

[15] = read-out: C-C motif chemokine 2 (Homo sapiens) (UniProt P13500); experiment: BSK_KF3CT_MCP1: BioMAP Diversity Plus: KF3CT Assay for Monocyte Chemoattractant Protein 1 (MCP1/CCL2) Biomarker Activity (AID 2283073); conditions: primary human keratinocytes with fibroblasts; actives raise or lower the signal
Method in brief: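 Keratinocytes and foreskin fibroblasts were co-cultured, dosed with chemical, and sampled 24 h later. MCP-1 was quantified by ELISA, and the endpoint was analyzed with bidirectional fitting using DMSO as negative control.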

[16] = read-out: urokinase plasminogen activator (uPA), PLAU (gene 5328); experiment: BSK_KF3CT_uPA: BioMAP Diversity Plus: KF3CT Assay for urokinase plasminogen activator (uPA) Biomarker Activity (AID 2283075); conditions: primary human keratinocytes with fibroblasts; actives raise or lower the signal
Method in brief: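 ELISA readout of uPA, analyzed for signal gain or loss relative to DMSO, from a human primary keratinocyte–foreskin fibroblast co-culture measured 24 h after chemical treatment.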

[17] = read-out: CD40, CD40 (gene 958); experiment: BSK_LPS_CD40: BioMAP Diversity Plus: LPS Assay for CD40 Biomarker Activity (AID 2283076); conditions: primary human HUVEC with PBMC; actives raise or lower the signal
Method in brief: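 CD40 signal, measured by ELISA, is fitted in both directions relative to DMSO vehicle. The system is an LPS-driven human vascular primary co-culture of endothelial cells and PBMC, sampled 24 h after compound addition.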

[18] = BSK_LPS_SRB: Viability Assessment in the BioMAP Diversity Plus: LPS Assay (AID 2283079); conditions: primary human HUVEC with PBMC;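 further: total protein by sulforhodamine B absorbance as a cytotoxicity measure; measured one day after compound addition; fitted in both directions against DMSO so loss or gain of signal counts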
Method in brief: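 Overt cytotoxicity was gauged by sulforhodamine B total-protein staining in a primary human vascular endothelial and mononuclear cell co-culture 24 h post-dosing. Activity was fitted in both directions relative to DMSO.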

[19] = read-out: Tumor necrosis factor (Homo sapiens) (UniProt P01375); experiment: BSK_LPS_TNFa: BioMAP Diversity Plus: LPS Assay for Tumour Necrosis Factor alpha (TNFa) Biomarker Activity (AID 2283085); conditions: primary human HUVEC with PBMC; actives raise or lower the signal
Method in brief: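 Primary human vascular co-culture of HUVEC and PBMC; TNFa ELISA 24 h after treatment, analysed as increase or decrease relative to DMSO control.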

[20] = read-out: Vascular cell adhesion molecule 1 (VCAM1), VCAM1 (gene 7412); experiment: BSK_LPS_VCAM1: BioMAP Diversity Plus: LPS Assay for Vascular cell adhesion molecule 1 (VCAM1) Biomarker Activity (AID 2283086); conditions: primary human HUVEC with PBMC; actives raise or lower the signal
Method in brief: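 Primary human vascular co-culture (umbilical vein endothelium plus PBMC) stimulated with LPS received chemical; 24 h later VCAM-1 was read by ELISA. Overt cytotoxicity was assessed by sulforhodamine B staining of parallel cultures at the same time point.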

Tumor necrosis factor (Homo sapiens), sequence (P01375 whole entry, looked up): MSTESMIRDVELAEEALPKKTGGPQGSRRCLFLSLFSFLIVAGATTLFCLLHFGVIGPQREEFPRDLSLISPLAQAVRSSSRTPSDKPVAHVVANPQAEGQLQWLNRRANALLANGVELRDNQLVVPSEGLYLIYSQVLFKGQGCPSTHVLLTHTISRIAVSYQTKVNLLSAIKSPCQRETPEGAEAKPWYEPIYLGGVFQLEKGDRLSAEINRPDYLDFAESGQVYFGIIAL

Question: Which outcome [1] does the source give for `COc1ccc(C(=O)c2ccccc2O)c(O)c1` here?
Answer: inactive

Question: What about the outcome [2] of the same compound?
Answer: inactive

Question: And the outcome [3]?
Answer: inactive

Question: What about the outcome [4] of the same compound?
Answer: inactive

Question: What about the AC50 [5] of the same compound?
Answer: 25.3 µM (active) and 27 µM (active)

Question: What about the outcome [6] of the same compound?
Answer: inactive

Question: And the outcome [7]?
Answer: inactive

Question: And the outcome [8]?
Answer: inactive

Question: And the outcome [9]?
Answer: inactive

Question: What about the outcome [10] of the same compound?
Answer: inactive

Question: What about the outcome [11] of the same compound?
Answer: inactive

Question: And the outcome [12]?
Answer: inactive

Question: What about the outcome [13] of the same compound?
Answer: inactive

Question: And the outcome [14]?
Answer: inactive

Question: What about the outcome [15] of the same compound?
Answer: inactive

Question: And the outcome [16]?
Answer: inactive

Question: And the outcome [17]?
Answer: inactive

Question: And the outcome [18]?
Answer: inactive

Question: What about the outcome [19] of the same compound?
Answer: inactive

Question: What about the outcome [20] of the same compound?
Answer: inactive

Question: For `CCC[Si](OC(C)=O)(OC(C)=O)OC(C)=O`, which outcome [1] is on record?
Answer: inactive

Question: And the outcome [2]?
Answer: inactive

Question: What about the outcome [3] of the same compound?
Answer: inactive

Question: What about the outcome [4] of the same compound?
Answer: inactive

Question: And the outcome [5]?
Answer: inactive

Question: What about the outcome [6] of the same compound?
Answer: inactive

Question: What about the outcome [7] of the same compound?
Answer: inactive

Question: What about the outcome [8] of the same compound?
Answer: inactive

Question: And the outcome [9]?
Answer: inactive

Question: What about the outcome [10] of the same compound?
Answer: inactive

Question: And the outcome [11]?
Answer: inactive

Question: And the outcome [12]?
Answer: inactive

Question: What about the outcome [13] of the same compound?
Answer: inactive

Question: And the outcome [14]?
Answer: inactive

Question: And the outcome [15]?
Answer: inactive

Question: And the outcome [16]?
Answer: inactive

Question: And the outcome [17]?
Answer: inactive

Question: And the outcome [18]?
Answer: inactive

Question: And the outcome [19]?
Answer: inactive

Question: What about the outcome [20] of the same compound?
Answer: inactive

Question: With `CN(C)CCC(c1ccc(Cl)cc1)c1ccccn1` (stereo not given) as the compound, how does the outcome [1] read?
Answer: inactive

Question: What about the outcome [2] of the same compound?
Answer: inactive

Question: And the outcome [3]?
Answer: inactive

Question: What about the outcome [4] of the same compound?
Answer: inactive

Question: What about the outcome [5] of the same compound?
Answer: inactive

Question: What about the outcome [6] of the same compound?
Answer: inactive

Question: What about the outcome [7] of the same compound?
Answer: inactive

Question: What about the outcome [8] of the same compound?
Answer: inactive

Question: What about the outcome [9] of the same compound?
Answer: inactive

Question: And the outcome [10]?
Answer: inactive

Question: And the outcome [11]?
Answer: inactive

Question: What about the outcome [12] of the same compound?
Answer: inactive

Question: What about the outcome [13] of the same compound?
Answer: inactive

Question: And the outcome [14]?
Answer: inactive

Question: And the outcome [15]?
Answer: inactive

Question: And the outcome [16]?
Answer: inactive

Question: And the outcome [17]?
Answer: inactive

Question: And the outcome [18]?
Answer: inactive

Question: And the outcome [19]?
Answer: inactive

Question: What about the outcome [20] of the same compound?
Answer: inactive
